# RGS8-Gao reg = RGS8-Galphao binding modulators, primary screen, biochemical, multiplexed bead flow cytometry; actives lie on both sides; response (percent of control binding), % at 10 µM; 0.34% of 220,000 active; Guanine nucleotide-binding protein G(o) subunit alpha (Homo sapiens), P09471; AID 1423, 2008; in the data active means response below about 60% or above about 140%; inactive means in between;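 further: Galphao activated as the GDP aluminium fluoride complex binding bead-coupled RGS8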
# Target sequence (P09471 whole entry, looked up): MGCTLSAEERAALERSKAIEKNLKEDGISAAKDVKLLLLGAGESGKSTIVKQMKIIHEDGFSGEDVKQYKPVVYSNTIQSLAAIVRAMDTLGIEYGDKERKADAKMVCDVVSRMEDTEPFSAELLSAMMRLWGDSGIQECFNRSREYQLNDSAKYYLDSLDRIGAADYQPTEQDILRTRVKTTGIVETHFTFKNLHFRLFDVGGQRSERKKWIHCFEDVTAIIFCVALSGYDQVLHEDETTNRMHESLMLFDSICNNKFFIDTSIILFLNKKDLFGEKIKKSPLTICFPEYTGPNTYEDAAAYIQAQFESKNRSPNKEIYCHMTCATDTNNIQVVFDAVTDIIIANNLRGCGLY
# GSH fluor = compound fluorescence on glutathione beads, profiling panel, artefact control, biophysical, 488/530 nm, flow cytometry; 0.25% of 190,000 active; AID 1776, 2009; GSH beads flow cytometry, compound fluorescence 488/530 nm; stronger effect = higher value; fluorescence (KMESF) at 10 µM; in the data active means fluorescence above about 89;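 further: glutathione beads carrying GST-tagged Bcl family fusion proteins plus one bare bead set; values are compound well signal with DMSO vehicle wells as background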
# RGS7-Gao = RGS7-Galphao binding modulators, primary screen, biochemical, multiplexed bead flow cytometry; actives lie on both sides; 0.35% of 220,000 active; binding response (% of control), % at 10 µM; in the data active means binding response below about 49% or above about 150%; inconclusive means no clear call, values can overlap the other calls; inactive means in between;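 further: fluorescent Galphao held in activated GDP-AlF4 state binding bead-coupled RGS7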
# Avidin bead fluor = green autofluorescence of compounds with avidin beads – biophysical, 488/530 nm, flow cytometry, artefact control, profiling panel; compound fluorescence 488/530 nm; stronger effect = higher value; fluorescence (KMESF) at 10 µM; 0.38% of 220,000 active; AID 1775, 2009; in the data active means fluorescence above about 47
# RGS16-Gao HTS = modulators of RGS16 binding to Galphao, primary screen, biochemical, human proteins, multiplexed bead flow cytometry; Regulator of G-protein signaling 16 (Homo sapiens) + Guanine nucleotide-binding protein …; AID 1441, 2008; binding response (% of control), % at 10 µM; bead-based flow cytometry RGS16-Galphao binding, fluorescence; actives lie on both sides; 0.38% of 220,000 active;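 further: Galphao activated by GDP with aluminum fluoride before binding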
# RGS4-Gao reg = modulators of RGS4 binding to Galphao, primary screen, biochemical, multiplexed bead flow cytometry; binding response (% of control), % at 10 µM; Guanine nucleotide-binding protein G(o) subunit alpha (Homo sapiens), P09471; 0.33% of 220,000 active; AID 1415, 2008; actives lie on both sides; in the data active means binding response below about 49% or above about 150%; inactive means in between;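 further: fluorescent Galphao activated with aluminum fluoride binding bead-coupled RGS4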
# RGS4-Gao HTS = modulators of RGS–Galpha-o binding, primary screen, biochemical, multiplexed beads, flow cytometry, RGS4/7/8/16/19. shares compounds with RGS16-Gao HTS. multiplexed bead flow cytometry. RGS4–Galpha-o binding response, % at 10 µM. 99% of 1,600 active. AID 1504, 2009;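 further: fluorescently labeled Galpha-o bound to GDP with aluminium fluoride binding biotinylated RGS beads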
# Target sequence (P09471 whole entry, looked up): as above
# Target sequence (P49798 whole entry, looked up): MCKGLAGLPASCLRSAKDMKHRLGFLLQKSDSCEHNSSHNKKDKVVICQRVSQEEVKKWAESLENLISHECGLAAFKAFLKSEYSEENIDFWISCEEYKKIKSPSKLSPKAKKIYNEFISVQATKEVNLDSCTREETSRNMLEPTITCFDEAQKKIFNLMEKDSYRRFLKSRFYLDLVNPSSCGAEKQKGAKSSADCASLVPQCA
# Biotin-avidin = disruption of biotin probe capture by avidin, counter-screen for RGS protein interaction modulators, biochemical, flow cytometry, bead-based. shares compounds with RGS16-Gao HTS. streptavidin beads, fluorescein-biotin binding. inhibition, % at 10 µM. 1,700 tested, under 10 active;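 active means inhibition above 50%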;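 further: median green fluorescence of gated singlet beads compared with DMSO control wells; 0% = DMSO wells and 100% = complete loss of bead fluorescence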
# RGS8-Gao single = RGS8-Galphao binding modulators, confirmation, biochemical, multiplexed bead flow cytometry, single concentration | shares compounds with RGS16-Gao HTS | bead-based flow cytometry RGS8-Galphao binding, fluorescence; actives lie on both sides | binding response (% of control), % at 10 µM | 3% of 1,700 active; in the data active means binding response below about 72% or above about 130%; inactive means in between;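 further: Galphao activated as GDP AlF4 complex before binding bead RGS8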
# RGS7-Gao confirm = RGS7-Galphao binding modulators, confirmation, biochemical, multiplexed bead flow cytometry, single concentration; shares compounds with RGS16-Gao HTS; bead-based flow cytometry RGS7-Galphao binding; actives lie on both sides; response (percent of control binding), % at 10 µM; 7.8% of 1,700 active; AID 1837, 2009; in the data active means response below about 75% or above about 130%; inactive means in between;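 further: fluorescent Galphao activated with GDP and aluminum fluoride binding bead-coupled RGS7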
# RGS16-Gao single = modulators of RGS16-Galphao protein binding, confirmation, biochemical, single concentration, multiplexed bead flow cytometry. shares compounds with RGS16-Gao HTS. bead-based flow cytometry; actives lie on both sides. response (% of control binding), % at 10 µM. 4% of 1,700 active; in the data active means response below about 74% or above about 130%; inactive means in between;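 further: Galphao activated as the GDP aluminium fluoride complex binding bead-coupled RGS16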
# RGS4-Gao confirm = modulators of RGS4-Galphao protein binding, confirmation, biochemical, single concentration, multiplexed bead flow cytometry; shares compounds with RGS16-Gao HTS; binding response (% of control), % at 10 µM; actives lie on both sides; AID 1840, 2009; 4% of 1,700 active; in the data active means binding response below about 74% or above about 130%; inactive means in between
# RGS19-Gao single = regulators of RGS19-Galphao binding, confirmation, biochemical, single point, multiplexed bead flow cytometry; shares compounds with RGS16-Gao HTS; bead-based flow cytometry RGS19-Galphao binding; actives lie on both sides; response (percent of control binding), % at 10 µM; 5% of 1,700 active; in the data active means response below about 50% or above about 160%; inactive means in between;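 further: 100% = no compound control and 0% = blank background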
# The depositor's hits bear a star; u = inconclusive; x = not tested or not shown; [ ] = another dose, or the depositor's remark. In the library only some 1.2% were active in any assay of this set; here they are far more common. Unless noted, how the calls were made is not given here.
SMILES,RGS8-Gao reg,GSH fluor,RGS7-Gao,Avidin bead fluor,RGS16-Gao HTS,RGS4-Gao reg,RGS4-Gao HTS,Biotin-avidin,RGS8-Gao single,RGS7-Gao confirm,RGS16-Gao single,RGS4-Gao confirm,RGS19-Gao single
O=C(CSc1nc2ccccc2[nH]1)Nc1ccc(F)c(F)c1,x,44,x,x,x,x,x,0,105,98,104,105,95
COc1ccc(NC(=S)NC2CCCCCC2)c(OC)c1,92,5,106,9,22*,103,103*,1,101,122,101,107,92
COc1ccc(NC(=O)CN2CCN(CC(=O)Nc3ccc4c(c3)OCO4)CC2)cc1,98,35,96,4,99,94,x,x,x,x,x,x,x
CCOC(=O)c1ccc[n+](CC(=O)c2ccccc2)c1,54*,14,113,4,14,115,115*,0,100,100,102,99,99
CCSc1ccccc1C(=O)NCc1cccnc1,59*,25,81,22,101,94,94*,-1,100,67*,90,73*,85
S=C(Nc1ccc2c(c1)OCO2)Nc1ccc2c(c1)OCO2,141*[activator],22,159*[activator],10,146,142,142*,0,100,103,99,102,92
N=C1c2ccccc2CN1c1ccc(S(=O)(=O)N2CCCCC2)cc1,99,70,97,13,100,100,x,x,x,x,x,x,x
O=c1c(Cl)c(N2CCNCC2)cnn1C12CC3CC(CC(C3)C1)C2,101,9,99,12,101,98,x,x,x,x,x,x,x
Oc1ccc(-c2n[nH]c(=S)n2-c2ccc3c(c2)OCCO3)c(O)c1,72,10,93,7,15*,99,99*,0,90,107,94,99,79
COc1ccccc1/C=C/C=C1\Oc2c(ccc(O)c2CN2CCN(CCO)CC2)C1=O,146*[activator],15,246*[activator],127*,284,218*[activator],x,1,104,107,101,101,80
CSCCC(NC(=O)c1cccc([N+](=O)[O-])c1)c1nc2ccccc2[nH]1 (stereo not given),109,9,100,4,105,100,x,x,x,x,x,x,x
O=S(=O)(c1ccc(F)c(F)c1F)N1CCN(C(=S)Nc2ccccc2)CC1,104,12,104,10,110,105,x,x,x,x,x,x,x
COc1cccc(OC)c1C(=O)NNC(=O)c1ccc(F)cc1,99,10,98,9,106,101,x,x,x,x,x,x,x
Cn1c(=O)c2c(nc(SCCN3CCOCC3)n2Cc2ccccc2Cl)n(C)c1=O,101,16,103,26,103,101,x,x,x,x,x,x,x
Cc1ccc(S(=O)(=O)CC(=O)Nc2ccc(F)c(F)c2F)cc1,9.2*,x,u,-2,-6.7*,-12*,x,-1,101,101,99,101,97
COC(=O)c1ccccc1NC(=S)N(Cc1ccc2c(c1)OCO2)Cc1cc2cc(C)ccc2[nH]c1=O,128,9,113,12,264*[activator],107,107*,-1,101,101,100,100,88
Cn1c2ccccc2c2c(C(=O)N3CCN(c4ccccn4)CC3)cn(C3CCCC3)c(=O)c21,102,13,103,9,107,103,x,x,x,x,x,x,x
COC(=O)[C@@H]1C[C@]2(OC(=O)c3ccccc3)C=CC(=O)C[C@@H]2N1C(=O)OCc1ccccc1,100,16,99,10,99,99,x,x,x,x,x,x,x
CCC(CC)C(=O)Nc1cccc(C(=O)Nc2ccc(OC)cc2[N+](=O)[O-])c1,95,27,93,6,95,93,x,x,x,x,x,x,x
COc1ccc(CC(=O)OCc2cc(=O)n3cc(Br)ccc3n2)cc1OC,106,15,107,8,110,110,x,x,x,x,x,x,x
Cc1onc(-c2ccccc2)c1C(=O)OCC(=O)Nc1ccc2c(c1)OCO2,102,8,99,18,109,111,x,x,x,x,x,x,x
CCN(CC)Cc1c(-c2ccccc2)[nH]c2ccc(C)cc2c1=O,142*[activator],36,104,2,409,110,110*,-3,107,100,107,102,91
Cc1ccc(N2CN(Cc3cccnc3)CNC2=S)cc1,102,17,102,17,102,105,x,x,x,x,x,x,x
COc1ccc(NC(=O)c2ccccn2)cc1OC,94,9,84,12,91,87,x,x,x,x,x,x,x
CCOC(=O)c1c(NC(=O)COC)sc(C(C)=O)c1C,101,54,104,11,111,105,x,x,x,x,x,x,x
O=C(CS(=O)(=O)c1ccccc1)Nc1ccc(S(=O)(=O)Nc2ncccn2)cc1,32*,9,35*,13,26,35*,x,0,97,91,96,94,90
Cn1cnnc1SCC(=O)Nc1sccc1C#N,104,13,102,36,104,102,x,x,x,x,x,x,x
